A short description of test [1]: cAMP Responsive Elements (CRE) small molecule antagonists, cell-based qHTS assay: qHTS cell viability counter screen (AID 2060913). Also: nearly all actives have a fitted effect of over 40% in size. Also: potency is read from the fitted curve at half-maximal effect. The method, boiled down: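 HEK293T CRE-bla, 2,000 cells/well, 18 h preincubation; cpd in DMSO + NKH477 0.25 uM final, 3 h 37 C/5% CO2; LiveBLAzer 2 h RT, then CellTiter-Glo 30 min RT, luminescence.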
The nature of test [2]: cAMP Responsive Elements (CRE) small molecule agonists, cell-based qHTS assay: qHTS cell viability counter screen (AID 2060914).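 Also: viability read after 3 h of compound exposure; nearly all actives have a fitted effect of over 50% in size.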 In outline:
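CRE-bla HEK293T cells in 10% dialyzed FBS medium were exposed to compounds for 3 h at 37C after 18 h plating. CellTiter-Glo was then added in the same wells, and luminescence was read after 30 min at room temperature.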
(In general: In qHTS, concentration-response curves come from the screen itself.)

“And” between values parts separate entries of the source, which are not always exact repeats. Identical values can stand only once. Inconclusive results are not listed. A call without a number means that no potency is given here. The source made the active and inactive calls. Calls follow the shape of the dose curve; as a rule, active = well fitted cell-killing curve with a large enough effect in the repeat runs; inconclusive = weak or mixed curves, or effect the other way; inactive = flat fitted curve, though single readings scatter.

In the case of `CC(=O)CCc1ccc(OC(C)=O)cc1`, the Potency result in test [1] was “inactive”.

For `OC(CCN1CCCCC1)(c1ccccc1)C1CC2C=CC1C2` (centres undefined), the Potency result in test [1] is “inactive”.

Turning to `c1ccc2cnccc2c1`, the Potency entry in test [1] was “inactive”.

For the compound `O=C1CCc2cc(OCCCCc3nnnn3C3CCCCC3)ccc2N1`, the Potency result in test [1] was “inactive”.

As for `C=C(C)CCCC(C)CCO` (centres undefined), the Potency result in test [1] is “inactive”.

On to `CC(C)(C)c1ccc(C(=O)CCCN2CCC(OC(c3ccccc3)c3ccccc3)CC2)cc1`, for which, in test [1], the Potency result is “inactive”.

With `CCc1ccc(C)nc1`, in test [1], the Potency entry is “inactive”.

`C=CC(=O)OCC(CO)(COC(=O)C=C)COC(=O)C=C`: in test [1], the Potency was 28.5 µM (active).

Regarding `CC(C)c1ccccc1`, in test [1], the Potency entry is “inactive”.

Consider `CC1=NS(=O)(=O)c2cc(Cl)ccc2N1`, for which, in test [1], the Potency result is “inactive”.

As to `CC(CCc1ccc(O)cc1)NCCc1ccc(O)c(O)c1` (centres undefined), the Potency result in test [1] was “inactive”.

With `COc1cc(N)c(Cl)cc1C(=O)NC1CCN(Cc2ccccc2)CC1`, in test [1], the Potency entry was “inactive”.

With `Nc1ncnc2c1ncn2[C@H]1CC[C@@H](CO)O1`, the Potency entry in test [1] was “inactive”.

With `Cc1ccc(C(C)OC(=O)C2(C)CCC(C(=O)O)C2(C)C)cc1` (centres undefined), the Potency entry in test [1] was “inactive”.

Consider `O=[N+]([O-])c1ccc(/C=C/c2ccc([N+](=O)[O-])cc2S(=O)(=O)O)c(S(=O)(=O)O)c1`, for which the Potency entry in test [1] is “inactive”.

In the case of `CCN(Cc1ccncc1)C(=O)C(CO)c1ccccc1` (centres undefined), the Potency entry in test [1] is “inactive”.

On to `CC(=O)Nc1ncc([N+](=O)[O-])s1`, for which, in test [1], the Potency result was “inactive”.

Take `c1ccc(-c2ccc(C(c3ccccc3)n3ccnc3)cc2)cc1` (centres undefined): the Potency entry in test [1] was “inactive”.

Turning to `Cc1c(O)cccc1O`, the Potency result in test [1] was “inactive”.

Take `CC(C)(Sc1cc(C(C)(C)C)c(O)c(C(C)(C)C)c1)Sc1cc(C(C)(C)C)c(O)c(C(C)(C)C)c1`: the Potency result in test [1] was “inactive”.

For the compound `O=C(O)CNC(=O)c1ccccc1I`, in test [1], the Potency entry was “inactive”.

As to `C=CCCCCCC`, the Potency entry in test [1] is “inactive”.

In the case of `O=C(O)CNC(=O)CNC(=O)CNC(=O)CSC(=O)c1ccccc1`, in test [1], the Potency result is “inactive”.

On to `CC(=O)C(C)=O`, for which the Potency entry in test [1] was “inactive”.

With `CC(N=C(NC#N)Nc1ccncc1)C(C)(C)C` (centres undefined), in test [1], the Potency result was “inactive”.

Take `N#CCCCC(C#N)CCC#N` (centres undefined): the Potency result in test [1] was “inactive”.

For the compound `CN(CC1(C)CCCO1)S(=O)(=O)c1ccc(Cl)c(S(N)(=O)=O)c1` (centres undefined), the Potency entry in test [1] is “inactive”.

Take `O=c1[nH]c(=O)n([C@H]2C[C@H](O)[C@@H](CO)O2)cc1I`: the Potency entry in test [1] is “inactive”.

In the case of `Cc1cc(=O)c2c(O)c3c(O)cc(=O)c4c3c3c(cc(O)c1c23)C(C)(C)C=4O`, the viability change, negative = cytotoxic in test [1] is -18.2% [at 18.9 µM] (inactive).

For the compound `CC1(C)CC(O)CC(C)(C)N1[O]`, the Potency entry in test [1] is “inactive”.

With `O=C1CCCCCCCCCCCCCC1`, the Potency entry in test [1] is “inactive”.

Regarding `O=C(O)Cc1cc(I)c(Oc2cc(I)c(O)c(I)c2)c(I)c1`, in test [1], the Potency result is “inactive”.

On to `CC(C)(C)c1ccc(OC2CCCCC2O)cc1` (centres undefined), for which, in test [1], the Potency result is “inactive”.

For the compound `C=C(C)C(=O)OCCOCCOCCOCCOC(=O)C(=C)C`, the Potency result in test [1] was “inactive”.

On to `CCOc1nc2cccc(C(=O)OC(C)OC(=O)OC3CCCCC3)c2n1Cc1ccc(-c2ccccc2-c2nn[nH]n2)cc1` (centres undefined), for which the Potency in test [1] is 48.5 µM (active).

For the compound `CCCCc1ccc2c(n1)[C@@H](c1ccc(OC)cc1C[C@H](C)C(=O)O)[C@H](C(=O)O)[C@H]2c1ccc2c(c1)OCO2`, the Potency result in test [1] is “inactive”.

Turning to `CCC(C)c1nccnc1OC` (centres undefined), in test [1], the Potency entry was “inactive”.

Turning to `C=C(C)C(=O)OCC(O)CO` (centres undefined), in test [1], the Potency entry was “inactive”.

Take `CC(C)(N)CO`: the Potency result in test [1] was “inactive”.

For `Nc1ccc(C(=O)NCC(=O)O)cc1`, the Potency result in test [1] was “inactive”.

For `C=CCNc1nc(NCC=C)nc(N2CCN(C(c3ccc(F)cc3)c3ccc(F)cc3)CC2)n1`, the Potency result in test [1] is “inactive”.

As for `NCc1cccc(C2CCN(C(=O)c3ccc(C#Cc4ccccc4F)o3)CC2)c1`, in test [1], the Potency is 68.6 µM (active).

As for `CC(C)(C)c1ccc(O)c(C(C)(C)C)c1`, in test [1], the Potency was 48.6 µM (active).

For the compound `C1CCC2=NCCCN2CC1`, the Potency entry in test [1] was “inactive”.

Take `CN(C)C(=O)Nc1ccc(Oc2ccc(Cl)cc2)cc1`: the Potency result in test [1] was “inactive”.

For the compound `Cc1oc(=O)oc1COC(=O)[C@@H]1N2C(=O)[C@@H](NC(=O)[C@H](N)c3ccccc3)[C@H]2SC1(C)C`, in test [1], the Potency entry is “inactive”.

For `Nc1ccc(C(=O)O)cc1`, the Potency result in test [1] was “inactive”.

As for `CC(CN)CC(C)(C)CCN` (centres undefined), the Potency entry in test [1] was “inactive”.

`C=CC(=C)CCC=C(C)C`: in test [1], the Potency entry was “inactive”.

For the compound `CCCCCCC1(C)CCC(=O)O1` (centres undefined), in test [1], the Potency entry is “inactive”.

On to `CC(C)COC(=O)CC(C(=O)OCC(C)C)S(=O)(=O)O` (centres undefined), for which the Potency entry in test [1] was “inactive”.

`CCC(C)S` (centres undefined): the viability change, negative = cytotoxic in test [1] was 3.82% [at 3.27 µM] (inactive).

Regarding `CCOC(=O)Cn1c(=O)sc2cccc(Cl)c21`, the Potency entry in test [1] is “inactive”.

On to `CCCCC(CC)COC(=O)c1ccc(N(C)C)cc1` (centres undefined), for which, in test [1], the Potency result is “inactive”.

In the case of `C=CC(C)(CCC=C(C)C)OC(=O)c1ccccc1` (centres undefined), in test [1], the Potency result is “inactive”.

For the compound `OC[C@H]1O[C@@H](O[C@H]2[C@H](O)[C@@H](O)[C@H](O)O[C@@H]2CO)[C@H](O)[C@@H](O)[C@H]1O`, the Potency result in test [1] was “inactive”.

With `COc1ccnc(CS(=O)c2nc3ccc(OC(F)F)cc3[nH]2)c1OC` (centres undefined), the Potency entry in test [1] was “inactive”.

Consider `Nc1cc(S(=O)(=O)O)cc2cc(S(=O)(=O)O)cc(O)c12`, for which the Potency result in test [1] was “inactive”.

As for `O=C(O)c1cccnc1Nc1cccc(C(F)(F)F)c1`, the Potency entry in test [1] is “inactive”.

In the case of `CCCCCCCCCCCCOC(=O)c1ccc(O)cc1`, the Potency entry in test [1] was “inactive”.

For `CC(=O)Nc1ccc(OCC(O)CNC(C)C)cc1` (centres undefined), the Potency entry in test [1] was “inactive”.

Consider `CCCCCCCCn1sc(Cl)c(Cl)c1=O`, for which, in test [1], the Potency is 30.6 µM (active).

As to `COc1ccccc1C=O`, in test [1], the Potency result was “inactive”.

Turning to `CN(C)c1ccc(C(=C2C=CC(=[N+](C)C)C=C2)c2ccccc2)cc1`, the Potency in test [1] was 15.4 µM (active) and 11.9 µM (active) and 10.6 µM (active).

As to `CC(C)OC(=O)c1cc(C(=O)OC(C)C)cc([N+](=O)[O-])c1`, the Potency result in test [1] was “inactive”.

With `O=[N+]([O-])c1cccc(Cl)c1Cl`, the Potency result in test [1] and in test [2] was “inactive” each time.

For the compound `CC(COc1ccccc1)N(CCCl)Cc1ccccc1` (centres undefined), the Potency result in test [1] and in test [2] was “inactive” throughout.

(Values after PubChem BioAssay (Tox21).)
